Assay outcomes (PubChem)
An excerpt weighted towards active compounds, which were near 5.3% of everything screened.
BAZ2B inh – inhibitors of human BAZ2B bromodomain. AlphaScreen BAZ2B-H3K14Ac peptide displacement. AID 504333. 360,000 compounds, 4.4% hits. Potency, µM (series often up to 114 µM), hits mostly inhibitors. Q9UIF8; further: nearly all actives have a fitted effect of over 60% in size
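In this displacement format the biotinylated H3(5-23) peptide acetylated at Lys14 serves as ligand at 50 nM, with BAZ2B at 50 nM in PBS pH 7.4 containing 0.01% Tween-20. Donor and acceptor beads are 10 ug/mL final.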
JMJD2A Tudor inh – JMJD2A Tudor domain (human) inhibition; 390,000 compounds, 4.4% hits; AlphaScreen JMJD2A-Tudor / H3K4me3 peptide binding; Potency, µM (series often up to 114 µM), actives largely listed as inhibitors; O75164; further: nearly all actives have a fitted effect of over 50% in size
Six1-Eya2 inh – inhibitors of human Six1/Eya2 interaction; Q15475+O00167; AlphaScreen GST-Six1/His-Eya2 binding, biochemical; hits give low values; activity change, % (concentration not given with the values); 360,000 compounds, 0.56% hits; AID 651725; in the data active means activity change below about -65%; inconclusive means mostly about -30% to -63%
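Six1/Eya2 binding was read as AlphaScreen signal after compounds were pinned into GST-Six1 plus His-tagged Eya2 (5X stock 250/500 nM) in pH 8.0 Tris/NaCl/TCEP buffer, beads added, then incubated 1 h, 37 C, dark.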
HP1b binding inh – HP1-beta chromodomain-methylated histone interaction inhibition; P83916; AlphaScreen HP1-beta / biotin-H3K9me3 peptide binding; Potency, µM (titrated, usually from 114 µM), actives largely listed as inhibitors; 390,000 compounds, 0.56% hits; AID 540317; further: nearly all actives have a fitted effect of over 70% in size
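Compound inhibition of the preformed complex between 50 nM HP1-beta and 50 nM biotinylated H3K9me3 peptide was read by AlphaScreen. Buffer was PBS pH 7.4 with 0.01% Tween-20. Incubations ran 30 min at room temperature, with 10 ug/mL donor/acceptor beads.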
CtBP-E1A blk – inhibitors of CtBP/E1A interaction; AlphaScreen GST-E1A/His-CtBP binding, 1536-well; hits give low values; activity change, % (no concentration beside the values); 340,000 compounds, 0.49% hits; in the data active means activity change below about -65%; inconclusive means mostly about -30% to -63%
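Protein mix (5X: 125 nM each GST-E1A, His-CtBP) was incubated with pinned compound 2 h at 37 deg C in dark, in 50 mM Tris pH 8.0 buffer with 300 mM NaCl. Glutathione donor and nickel acceptor beads followed; AlphaScreen signal read after 1 h.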
TDP1 inh – blocks human tyrosyl-DNA phosphodiesterase 1; recombinant TDP1, AlphaScreen DNA substrate cleavage; Potency, µM (doses to about 130 µM), most hits filed as inhibitors; 350,000 compounds, 0.28% hits; further: nearly all actives have a fitted effect of over 40% in size
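Steps: enzyme plus compound, 15 min RT; add biotin/phosphotyrosine-FITC oligonucleotide (15 nM final), react 5 min; add donor/acceptor beads (10 ug/ml final), 10 min; read AlphaScreen. Tdp1 at 1 nM final.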
Of the large screens only hits and unclear results are named; the others gave an inactive call; ! = not active in a repeat. Unless noted, the call rests on the fitted dose curve; in most records, active means well fitted inhibition curve with a large enough effect; inconclusive means small, poorly fitted or top-dose-only effect; inactive means no such curve, though single readings can be large or run the other way.

CCOc1ccc(NC(=O)CSc2ccc(-c3sc(-c4ccccc4)nc3C)nn2)cc1	none (no result: Six1-Eya2 inh, CtBP-E1A blk)
N#C/C(=C\c1cccc(F)c1)c1nc(-c2cc3ccccc3oc2=O)cs1	none (no result: Six1-Eya2 inh, CtBP-E1A blk)
COc1cc(NCc2ccccc2O)c2ncccc2c1	BAZ2B inh inconclusive
NS(=O)(=O)c1ccc(CCNC(=O)Cn2c(=O)c3cccn3c3ccc(F)cc32)cc1	none (no result: Six1-Eya2 inh, CtBP-E1A blk)
O/N=C\c1cccn1-c1ccc(Br)cc1	BAZ2B inh inconclusive, JMJD2A Tudor inh 79.4µM
Cn1c2ccccc2c2cc(/C=N/NC(=O)c3cc(O)ccc3O)ccc21	BAZ2B inh 45µM, JMJD2A Tudor inh 32µM, Six1-Eya2 inh -69, HP1b binding inh inconclusive, CtBP-E1A blk inconclusive
CCOc1ccc(CNC(=O)c2ccc3nc(Cc4ccc(OC)cc4)oc3c2)cc1OC	JMJD2A Tudor inh inconclusive (no result: Six1-Eya2 inh, CtBP-E1A blk)
CCc1ccccc1NC(=O)C1CCN(S(=O)(=O)c2ccc3[nH]c(=O)ccc3c2)CC1	none (no result: Six1-Eya2 inh, CtBP-E1A blk)
COc1ccccc1/C=C/C(=O)c1cc(Br)ccc1OC(=O)c1ccco1	JMJD2A Tudor inh 56.2µM (no result: BAZ2B inh, TDP1 inh)
CCC(CO)Oc1cc(NCc2ccc(Cl)cc2Cl)c2ncn(C(C)C)c2c1 (stereo unspecified)	JMJD2A Tudor inh 40µM (no result: BAZ2B inh, CtBP-E1A blk)
COc1cc(F)c(S(=O)(=O)N2CCCN(S(=O)(=O)c3cccc(NC(C)=O)c3)CC2)c(F)c1	none (no result: BAZ2B inh, Six1-Eya2 inh, HP1b binding inh, CtBP-E1A blk)
COc1ccccc1CNS(=O)(=O)c1c(C)nc2sc(C)cn2c1=O	none (no result: Six1-Eya2 inh, CtBP-E1A blk)
CC(c1ccc(F)cc1)n1c(Cn2ncc3ccccc3c2=O)n[nH]c1=S (stereo unspecified)	JMJD2A Tudor inh 12.6µM
CNC(=O)[C@@H](Cc1ccccc1)N(C)C(=O)[C@@H](Cc1ccc2ccccc2c1)N(C)C(=O)/C=C/CC(C)(C)N	none (no result: BAZ2B inh, JMJD2A Tudor inh, Six1-Eya2 inh, HP1b binding inh, CtBP-E1A blk)
CCc1nc(NCCCn2ccnc2)c2oc3ccccc3c2n1	BAZ2B inh inconclusive
CSc1ccc(/C=N/N2CCN(Cc3ccccc3)CC2)cc1	BAZ2B inh 12.6µM, JMJD2A Tudor inh 44.7µM, Six1-Eya2 inh inconclusive, HP1b binding inh 44.7µM, CtBP-E1A blk inconclusive
CCC(C)NC(=O)CCn1c(-c2ccc(F)cc2)cc(C(C)=O)c1C (stereo unspecified)	BAZ2B inh inconclusive (no result: CtBP-E1A blk)
c1ccc(-c2nc(-c3ccncc3)n[nH]2)nc1	BAZ2B inh 2.51µM, JMJD2A Tudor inh 2.82µM, Six1-Eya2 inh -89.5
CCCCc1ccc(/C=C2\C(=O)c3ccccc3C(O)=C2C(=O)OCC)cc1	BAZ2B inh 22µM (no result: JMJD2A Tudor inh, Six1-Eya2 inh, HP1b binding inh, CtBP-E1A blk)
O=C(c1ccc(Cl)c(S(=O)(=O)N2CCCC2)c1)N1CCN(c2ccc(F)cc2)CC1	BAZ2B inh 56.2µM, JMJD2A Tudor inh inconclusive
O=C(CCN1C(=O)/C(=C\C=C\c2ccccc2)SC1=S)Nc1cccc(C(=O)O)c1	BAZ2B inh 20µM, JMJD2A Tudor inh 50.1µM, HP1b binding inh inconclusive, TDP1 inh inconclusive
CCOC(=O)c1c(S(=O)(=O)NCC(=O)Nc2ccc(C)c(N(C)C)c2)c(C)n(C)c1C	BAZ2B inh inconclusive, JMJD2A Tudor inh inconclusive (no result: Six1-Eya2 inh, CtBP-E1A blk)
Nc1[nH]n(-c2ccccc2)c(=O)c1N=Nc1ccc2c(c1)OCO2	BAZ2B inh 4µM, JMJD2A Tudor inh 10µM, Six1-Eya2 inh inconclusive, HP1b binding inh inconclusive (no result: TDP1 inh)
COCCn1c(C)cc(O)c(C(c2ccccc2Cl)N2CCCCC2)c1=O (stereo unspecified)	none (no result: Six1-Eya2 inh, CtBP-E1A blk)
CC(=O)Nc1ccc(S(=O)(=O)Nc2cccn(Cc3ccc(C)cc3)c2=O)cc1	none
O=C(COC(=O)c1cccnc1Cl)Nc1ccc(N2CCCCC2)cc1	JMJD2A Tudor inh inconclusive
CCN(CC)c1ccc(C(NC(=O)C(C)C)c2ccc3cccnc3c2O)cc1 (stereo unspecified)	Six1-Eya2 inh -72, CtBP-E1A blk inconclusive (no result: BAZ2B inh, JMJD2A Tudor inh, HP1b binding inh, TDP1 inh)
COc1ccccc1Nc1nc(N)nc(CN2CCN(c3ccccc3)CC2)n1	BAZ2B inh 50.1µM, JMJD2A Tudor inh 56.2µM
CC(=O)N(C)/C=C1\Sc2ccccc2C1=O	none
COc1ccc(N2CCN(C(=O)c3cc4c(-c5ccc(Cl)cc5)nn(C)c4s3)CC2)cc1	BAZ2B inh 10µM, JMJD2A Tudor inh inconclusive
CCOc1ccc(C=NN2CCCCCC2)cc1OCC	JMJD2A Tudor inh 40µM, HP1b binding inh inconclusive (no result: BAZ2B inh, TDP1 inh)
O=C(O)c1cc(-c2ccccn2)n[nH]1	BAZ2B inh 44.7µM
CN(C)C(=O)N1CCC(C(=O)NCC2CCCO2)CC1 (stereo unspecified)	none
CCNc1ccccc(C(=O)/C=C/c2ccc3c(c2)OCO3)c1=O	BAZ2B inh 44.7µM, JMJD2A Tudor inh 56.2µM, HP1b binding inh inconclusive
Cc1ccc(C=C2SC(=S)N(CCCC(=O)Nc3cccc(C(=O)O)c3)C2=O)cc1	none (no result: BAZ2B inh, JMJD2A Tudor inh, HP1b binding inh, TDP1 inh)
O=C(/C=C/c1ccco1)NCc1ccco1	BAZ2B inh 56µM (no result: TDP1 inh)
